In the supplement of paper PMC6555819:

Assays:
Assay in all cases: PBM binding z-score (relative to random genomic background probes); higher = stronger binding; sequences stand for … in GC…GCGATTGACAGCGTAGAATGAAGG
[1] = tested on: PPARg:RXRa DBDmut IVT, anti-RXR (DBD mutation: RXRa K156A/R161A, NR concentration 270 nM, RXRa partner concentration 90 nM)
Procedure, shortened: (§1)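 Binding z-scores were set against random background probes. The data came from custom Agilent 4×180K protein-binding microarrays carrying double-stranded probes with 34-nt variable regions, incubated 1 h with ligand-free nuclear receptor dimers. Partner-specific antibodies detected binding, and scanned fluorescence was regression-normalized.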

[2] = tested on: PPARg:RXRa IVT, anti-PPARg (NR concentration 270 nM, RXRa partner concentration 90 nM)
Procedure, shortened: as §1

[3] = tested on: PPARg DBDmut:RXRa IVT, anti-PPARg (DBD mutation: PPARg1 K132A/R137A, NR concentration 270 nM, RXRa partner concentration 90 nM)
Procedure, shortened: as §1

[4] = tested on: PPARg DBDmut IVT, anti-PPARg (DBD mutation: PPARg1 K132A/R137A, NR concentration 270 nM)
Procedure, shortened: as §1

[5] = tested on: PPARg homodimer (NR concentration 180 nM)
Procedure, shortened: as §1

[6] = tested on: PXR:RXRa (NR concentration 270 nM, RXRa partner concentration 90 nM)
Procedure, shortened: as §1

[7] = tested on: PXR homodimer (NR concentration 270 nM)
Procedure, shortened: as §1

[8] = tested on: RARa:RXR (NR concentration 270 nM, RXRa partner concentration 90 nM)
Procedure, shortened: as §1

[9] = tested on: RARa homodimer (NR concentration 270 nM)
Procedure, shortened: as §1

[10] = tested on: RARb:RXRa (NR concentration 270 nM, RXRa partner concentration 90 nM)
Procedure, shortened: as §1

[11] = tested on: RARb homodimer (NR concentration 270 nM)
Procedure, shortened: as §1

[12] = tested on: RARg:RXRa (NR concentration 270 nM, RXRa partner concentration 90 nM)
Procedure, shortened: as §1

[13] = tested on: RARg homodimer (NR concentration 270 nM)
Procedure, shortened: as §1

[14] = tested on: RXRa DBDmut IVT, anti-RXR (DBD mutation: RXRa K156A/R161A, NR concentration 90 nM)
Procedure, shortened: as §1

[15] = tested on: RXRa homodimer (NR concentration 180 nM)
Procedure, shortened: as §1

[16] = tested on: THRa:RXRa (NR concentration 90 nM, RXRa partner concentration 90 nM)
Procedure, shortened: as §1

[17] = tested on: THRa homodimer (NR concentration 90 nM)
Procedure, shortened: as §1

[18] = tested on: VDR homodimer (NR concentration 270 nM)
Procedure, shortened: as §1

Sequence	PBM binding z-score [1]	PBM binding z-score [2]	PBM binding z-score [3]	PBM binding z-score [4]	PBM binding z-score [5]	PBM binding z-score [6]	PBM binding z-score [7]	PBM binding z-score [8]	PBM binding z-score [9]	PBM binding z-score [10]	PBM binding z-score [11]	PBM binding z-score [12]	PBM binding z-score [13]	PBM binding z-score [14]	PBM binding z-score [15]	PBM binding z-score [16]	PBM binding z-score [17]	PBM binding z-score [18]
TCAATTAGTTGAAGGGCAACCGACGAGTCCGTTT	1.84	0.225	-0.0622	0.241	-0.0858	0.533	0.791	0.357	-0.199	1.54	1.28	0.369	0.258	1.02	0.562	0.164	-0.267	1.42
ATTACAGGGTCACTAGGCCAGAGTAGGTACGAAT	3.81	5.92	2.92	2.81	2.63	3.43	0.344	4.32	1.19	4.46	3.38	5.4	5.25	2.67	5.24	3.48	1.5	2.93
CGTCCAAAGTCAGCAGGTCAGTGAAAGCGACGTG	0.261	0.191	-0.441	-1.08	0.985	0.594	-0.2	0.951	-0.229	2.05	2.43	1.31	1.5	0.597	0.851	1.05	0.291	0.0938
CCTCCTAGGTCATGGTCAGCTAATCTACAGTATG	3.36	3.76	0.488	0.0352	1.57	1.77	0.241	2.36	1.05	4.02	3.55	3.91	4.49	1.04	2.93	3.09	1.92	0.641
TGAATGAGGTCATAAGATCAGGGAACGTTGCAAA	4.55	5.82	2.51	1.96	1.71	4.37	0.734	5.17	0.421	4.55	3.34	5.65	5	3.74	5.88	3.85	2.43	3.77
GATACATGGTCAAGGCCAGAGTACGCGTATTGAT	0.0376	0.621	-0.439	0.11	-0.243	-0.158	-0.13	-0.204	-0.125	1.25	0.856	0.785	0.985	-0.244	0.439	0.149	-0.41	0.0812
TCATATAGGTAAAGGTGATAGTCGAACGATATGA	3.45	3.38	1.17	1.36	0.694	0.398	0.262	0.569	0.68	1.09	0.45	0.866	0.944	0.699	1.19	0.353	-0.589	-0.591
ATCTCTAGATAAAAGTTCAGTGAATCCCGAGGAT	-0.00193	0.486	1.04	0.904	1.13	1.57	1.32	0.986	0.594	2.13	2.21	1.29	1.8	0.614	0.778	0.538	-0.209	1.35
AGTCAAAGTTCAGGACGAGGTAAGGTAAAGCACG	-0.019	1.69	0.348	-0.0383	2.01	2.5	1.18	2.42	1.06	4.4	3.46	4.56	4.61	3.11	3.09	3.72	2.26	2.09
CGTCCAAGGACAGAGAGGTCAGTGAATGCCGAGT	0.0804	0.561	-0.629	-1.01	1.79	3.01	3.16	2.48	0.679	3.33	4	3.21	3.98	1.29	2.11	3.27	1.69	2.7
ACAGACGGGTGAGTGAAGGTAACTCAGCTGGACG	-0.0722	0.467	2.8e-05	-1.31	0.113	-0.343	-0.231	0.0341	-0.176	0.0932	0.0268	-0.0676	0.0149	-0.71	0.204	1.45	-0.184	-0.714
TCTAGTTGGTCAAGGGTCACACACTCGAAATGCG	2.52	5.1	1.64	0.978	4.73	4.32	0.895	5.98	2.83	3.94	4.19	5.29	4.87	1.59	6.31	3.13	1.47	2.76
TCATATAGGTAATACTGGTGAAAGTCGGCATCTA	3.8	2.46	1.36	0.717	0.814	0.689	-0.083	0.73	0.536	0.451	-0.0217	0.407	0.265	1.59	0.819	0.113	-0.05	0.596
CCTAATTGGTCAGGAGGTCACACACCGGATATGA	1.64	3.67	0.824	0.695	3.7	4.19	1.4	4.5	2.15	3.87	4.46	4.97	4.47	1.33	4.88	3.69	2.45	2.62
CGTCCAAGGTCAGAGAGGTCAGTGAATGCCGAGT	3.16	3.45	0.28	-0.412	5.38	6.23	12.3	5.74	3.8	5.21	5.19	6.25	6.97	3.52	5.73	4.19	2.86	5.68
TCTATTAGTTGATTTGGGCAACCGAAACAGCGGA	2.03	0.616	1.09	1.16	0.506	0.543	0.421	0.432	0.567	0.368	-0.204	0.225	0.0812	1.3	0.406	-0.0733	0.427	0.414
